Source: the supplement of paper PMC10646978
± gives the standard deviation.

Assays:
Conditions in all cases: modulator concentration 10 µM
[1] = system: RAW-Dual (murine macrophage reporter line); assay: NF-kB reporter (SEAP) activity fold change vs agonist alone; higher = enhanced NF-kB activity
Summary of the method: (§1)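 RAW-Dual murine macrophage reporter cells were seeded at 50 000 per well in 384-well plates and pre-incubated 1 hour at 37 °C with compound pin-transferred to 10 μM final. After 1 hour, a PRR agonist was added and cells incubated overnight. Supernatant NF-κB (SEAP, QUANTI-Blue, 620 nm absorbance) and IRF (Lucia luciferase, QUANTI-Luc, luminescence) signals were divided by the mean agonist-only control on the same plate to give fold change. Two replicate plates were averaged, with errors by propagation.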

[2] = system: RAW-Dual (murine macrophage reporter line); assay: IRF reporter (Lucia luciferase) activity fold change vs agonist alone; higher = enhanced IRF activity
Summary of the method: as §1

[3] = system: RAW-Dual (murine macrophage reporter line); assay: viability score (confluency relative to resting cells, overnight) (fraction); higher = more viable, active = viable (0.7 or more)
Summary of the method: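 RAW-Dual macrophages in 384-well plates were incubated overnight with compound, final concentration 10 μM. Confluency images from IncuCyte were processed in IncuCyte software into two masks covering all imaged wells. The viability score is each well's confluency relative to resting cells, and a compound met the cutoff when both masks exceeded 70% of resting cells.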

[4] = agonist: CpG ODN 1826 0.5 ug/mL

Row | SMILES | NF-kB reporter [1, 4] | NF-kB reporter ([1]; agonist: LPS 0.1 ug/mL) | NF-kB reporter ([1]; agonist: MPLA […]) | IRF reporter ([2]; agonist: 3'3'-cGAMP 10 ug/mL) | IRF reporter ([2]; agonist: LPS 0.1 ug/mL) | IRF reporter ([2]; agonist: MPLA […]) | viability score [3]
1 | Br.NCCc1cc(O)c(O)cc1O | 1.04 ± 0.28 | 0.911 ± 0.073 | 1.14 ± 0.08 | 0.609 ± 0.036 | 1.32 ± 0.24 | 1.19 ± 0.19 | 0.53 (inactive)
2 | Cc1ccc(C)c2sc(N3CCN(C)CC3)nc12.Cl | 0.743 ± 0.18 | 1.02 ± 0.18 | 1.07 ± 0.071 | 0.92 ± 0.032 | 1.04 ± 0.14 | 1.19 ± 0.22 | 0.976 (active)
3 | CCC1(O)C(=O)OCc2c1cc1n(c2=O)Cc2cc3ccccc3nc2-1 (stereo unspecified) | 0.948 ± 0.074 | 0.912 ± 0.069 | 0.889 ± 0.092 | 1.04 ± 0.033 | 1.24 ± 0.2 | 1.41 ± 0.24 | 0.974 (active)
4 | CN1C(=O)C(=Cc2nc3ccccc3c(=O)n2-c2ccccc2)c2ccccc21 | 1.01 ± 0.088 | 0.867 ± 0.097 | 1.65 ± 0.63 | 1.08 ± 0.052 | 1.32 ± 0.23 | 1.29 ± 0.24 | 1.05 (active)
5 | CCn1cc(C(=O)O)c(=O)c2c(N)c(F)c(N3CCNCC3)c(F)c21 | 0.952 ± 0.067 | 1.09 ± 0.068 | 0.859 ± 0.073 | 0.972 ± 0.033 | 1.47 ± 0.14 | 1.2 ± 0.2 | 0.998 (active)
6 | CC(NC(C)(C)C)C(=O)c1cccc(Cl)c1.Cl (stereo unspecified) | 0.906 ± 0.1 | 1.09 ± 0.11 | 0.99 ± 0.048 | 0.986 ± 0.065 | 0.955 ± 0.1 | 0.904 ± 0.14 | 0.998 (active)
7 | CCN(CC)CCNC(=O)C(O)(c1ccccc1)c1ccccc1 | 0.873 ± 0.071 | 0.937 ± 0.066 | 0.964 ± 0.038 | 0.968 ± 0.076 | 0.991 ± 0.17 | 0.923 ± 0.23 | 0.998 (active)
8 | COc1ccc2c3c([nH]c2c1)C(C)=NCC3 | 0.359 ± 0.089 | 0.917 ± 0.046 | 0.852 ± 0.054 | 0.778 ± 0.038 | 0.771 ± 0.17 | 0.793 ± 0.15 | 1 (active)
9 | COc1ccc(CCNCc2ccc(OC)c(OC)c2OC)cc1OC | 1.01 ± 0.11 | 0.876 ± 0.14 | 0.942 ± 0.052 | 0.927 ± 0.16 | 1.01 ± 0.044 | 0.997 ± 0.11 | 0.998 (active)
10 | Cc1ccccc1N1C(=O)C(=Cc2ccc(-c3ccc(C(=O)O)c(Cl)c3)o2)C(=O)NC1=S | 0.617 ± 0.049 | 1.05 ± 0.067 | 0.9 ± 0.066 | 0.692 ± 0.017 | 1.24 ± 0.24 | 0.964 ± 0.2 | 1.01 (active)
11 | CCN(CC)CCOC(=O)C(O)(c1ccccc1)c1ccccc1.Cl | 1.16 ± 0.16 | 1.04 ± 0.41 | 0.923 ± 0.066 | 1.38 ± 0.043 | 1.03 ± 0.3 | 1.44 ± 0.11 | 0.98 (active)
12 | COC(=O)C1C2C(=O)N(c3ccccc3)C(=O)C12c1ccc(Cl)cc1 (stereo unspecified) | 1.1 ± 0.094 | 1.11 ± 0.09 | 1.01 ± 0.037 | 1.01 ± 0.04 | 1.03 ± 0.055 | 1.08 ± 0.11 | 1 (active)
13 | CCOc1cc(C=C2C(=O)NC(=O)NC2=O)ccc1OCc1c(Cl)cccc1Cl | 1.06 ± 0.091 | 1.01 ± 0.07 | 0.938 ± 0.11 | 1.07 ± 0.038 | 1.35 ± 0.11 | 1.2 ± 0.14 | 1.01 (active)
14 | O=C(O)COc1cc(Cl)c(Cl)cc1Cl | 0.993 ± 0.076 | 0.836 ± 0.11 | 0.995 ± 0.093 | 1.02 ± 0.039 | 1.37 ± 0.18 | 1.46 ± 0.26 | 1.04 (active)
15 | CN1C2CCC1CC(OC(=O)[C@H](CO)c1ccccc1)C2 (stereo partly specified) | 1.05 ± 0.096 | 0.961 ± 0.051 | 0.984 ± 0.031 | 0.955 ± 0.069 | 0.968 ± 0.088 | 0.858 ± 0.14 | 0.997 (active)
16 | CC(O)(CS(=O)(=O)c1ccc(F)cc1)C(=O)Nc1ccc(C#N)c(C(F)(F)F)c1 (stereo unspecified) | 1.38 ± 0.26 | 0.966 ± 0.081 | 0.952 ± 0.053 | 0.991 ± 0.067 | 1.05 ± 0.095 | 1.23 ± 0.17 | 0.987 (active)
17 | CC12CCC3C(CCC4CC(Cl)CCC43C)C1CCC2=O (stereo unspecified) | 0.925 ± 0.074 | 0.921 ± 0.077 | 0.906 ± 0.094 | 0.961 ± 0.11 | 0.953 ± 0.11 | 0.955 ± 0.16 | 1.05 (active)
18 | Cl.Clc1ccc(C(OCCN2CCCCC2)c2ccccc2)cc1 (stereo unspecified) | 0.656 ± 0.26 | 0.756 ± 0.051 | 0.721 ± 0.049 | 0.543 ± 0.023 | 1.25 ± 0.15 | 1.24 ± 0.14 | 0.652 (inactive)
19 | COc1ccccc1N1C(=O)C(=Cc2ccc(C)s2)C(=O)NC1=S | 1.07 ± 0.11 | 1.08 ± 0.093 | 0.973 ± 0.084 | 0.953 ± 0.049 | 1.8 ± 0.28 | 1.39 ± 0.14 | 0.992 (active)
20 | C1=C(c2c[nH]c3ccccc23)CCNC1 | 0.448 ± 0.025 | 1.03 ± 0.069 | 0.915 ± 0.079 | 0.496 ± 0.016 | 1.15 ± 0.077 | 0.898 ± 0.087 | 0.989 (active)
21 | CCCCCC(=O)NC(Oc1ccc([N+](=O)[O-])cc1)C(Cl)(Cl)Cl (stereo unspecified) | 0.988 ± 0.091 | 1.08 ± 0.07 | 1 ± 0.035 | 0.896 ± 0.22 | 1.06 ± 0.085 | 1.03 ± 0.069 | 1 (active)
22 | CC12CCC3C(CC=C4CC(O)CCC43C)C1CC(=Cc1cccc(F)c1)C2=O (stereo unspecified) | 0.722 ± 0.046 | 1 ± 0.061 | 1.05 ± 0.083 | 0.907 ± 0.03 | 1.61 ± 0.13 | 1.31 ± 0.12 | 0.933 (active)
23 | CCC1(c2c[nH]cn2)Cc2ccccc2C1.Cl | 0.752 ± 0.1 | 1.11 ± 0.082 | 0.863 ± 0.05 | 1 ± 0.05 | 1.25 ± 0.11 | 1.07 ± 0.081 | 0.976 (active)
24 | COc1cc([C@@H]2c3cc4c(cc3[C@H](O)[C@H]3COC(=O)[C@H]23)OCO4)cc(OC)c1OC [Prestw-782] | 2.45 ± 0.14 | 1.61 ± 0.098 | 2.69 ± 0.16 | 0.0908 ± 0.0036 | 1.48 ± 0.1 | 1.6 ± 0.31 | 0.721 (active)
25 | COc1ccc(-n2c(C)nc3ccc(NC(=O)CC4CCCC4)cc3c2=O)cc1 | 1.14 ± 0.14 | 1.06 ± 0.13 | 0.932 ± 0.075 | 0.946 ± 0.048 | 0.925 ± 0.073 | 0.875 ± 0.15 | 1.01 (active)
26 | CC(C)c1ccc2c(c1O)CCC1C3=C(CCC21C)C(=O)OC3 (stereo unspecified) | 0.921 ± 0.072 | 0.815 ± 0.11 | 0.986 ± 0.093 | 0.939 ± 0.029 | 1.11 ± 0.19 | 1.23 ± 0.26 | 1.03 (active)
27 | Cc1cc(C(=O)N2C3CCC2c2cncnc2C3)n(C)n1 (stereo unspecified) | 0.979 ± 0.074 | 1.01 ± 0.085 | 0.917 ± 0.046 | 0.983 ± 0.085 | 1.19 ± 0.096 | 1.11 ± 0.22 | 1 (active)
28 | CCOC(=O)c1ccccc1-c1ccc(C=C2C(=O)NC(=O)N(c3ccccc3C)C2=O)o1 | 0.727 ± 0.082 | 0.444 ± 0.025 | 0.358 ± 0.051 | 0.655 ± 0.023 | 0.631 ± 0.096 | 0.321 ± 0.088 | 0.0805 (inactive)
